High-throughput results from PubChem BioAssay.
In the library only some 2.4% were active in any assay of this set; here they are far more common.
M1 PAM parental – counter-screen for M1 PAMs: effect in parental CHO-K1 cells; ATP EC20, Fluo-8 calcium fluorescence; 0% at ATP EC20, 100% at ATP max; activation, % at 3 µM; 360,000 compounds, 0.02% hits; AID 602247;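 active = activation above the run cutoff, the mean activation of all test compounds plus 3 SD, cut at about 40% in these data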;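 also: peak over basal fluorescence ratio in a 140 s read after ATP addition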
CHO-K1 Ca antag – nonselective inhibitor or artifact in parental CHO-K1 cells; ATP-induced calcium, Fluo-8 fluorescence; inhibition, % at 3 µM; 360,000 compounds, 0.6% hits; AID 602250;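 active = inhibition above a per-plate cutoff, the plate's mean sample inhibition plus 3 SD, cut at about 24% in these data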;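 also: 0% = DMSO plus EC80 ATP and 100% = DMSO alone without ATP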
M1 antag – blocks human M1 muscarinic receptor; inhibition, % at 3 µM; P11229; 360,000 compounds, 1.3% hits; CHO-K1 hM1, Fluo-8 calcium fluorescence, ACh EC80 antagonist;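 active = percent inhibition above its own plate's cutoff, namely the mean of that plate's compound wells plus 3 SD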;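 also: peak over basal fluorescence ratio during 140 s after agonist addition; 0% = ACh EC80 plus DMSO and 100% = DMSO alone without agonist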
Target sequence (P11229 whole entry, looked up): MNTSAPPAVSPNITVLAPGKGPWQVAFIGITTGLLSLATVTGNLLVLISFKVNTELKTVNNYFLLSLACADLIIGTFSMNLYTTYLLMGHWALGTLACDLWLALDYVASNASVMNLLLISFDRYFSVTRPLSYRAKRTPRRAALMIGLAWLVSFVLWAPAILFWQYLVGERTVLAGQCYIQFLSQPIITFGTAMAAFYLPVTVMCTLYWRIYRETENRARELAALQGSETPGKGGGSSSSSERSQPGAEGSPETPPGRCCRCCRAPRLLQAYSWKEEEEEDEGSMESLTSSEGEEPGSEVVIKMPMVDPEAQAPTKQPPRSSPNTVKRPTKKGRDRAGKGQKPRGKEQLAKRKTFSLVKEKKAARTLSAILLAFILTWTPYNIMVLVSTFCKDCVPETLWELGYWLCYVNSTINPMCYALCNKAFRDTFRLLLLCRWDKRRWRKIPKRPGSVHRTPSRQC
CHRM1 PAM – potentiates human M1 receptor response to acetylcholine; CHO-K1 hM1, Fluo-8 calcium fluorescence, ACh EC20; 0% = ACh EC20, 100% = maximal ACh; activation, % at 3 µM; 360,000 compounds, 0.088% hits; AID 588819; in the data active = activation above about 19%, passing the limit was not always enough
CHO-K1 Ca ag – nonselective activator or artifact in parental CHO-K1 cells. activation, % at 3 µM. AID 602248. 360,000 compounds, 0.48% hits. Fluo-8 calcium fluorescence; scaled to maximal ATP response, vehicle zero; in the data active = activation above about 15%;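 also: untransfected CHO-K1 host cells lacking M1 receptor as counterscreen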
M1 ag – human M1 muscarinic receptor agonism | 360,000 compounds, 0.33% hits | activation, % at 3 µM | CHO-K1 hM1, Fluo-8 calcium fluorescence, agonist mode; 0% DMSO, 100% acetylcholine EC100 | P11229;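 active = activation above the run's mean compound activation plus 3 SD, cut at about 16% in these data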;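 also: peak over basal fluorescence ratio within a 140 s kinetic read after compound addition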
Numbers without * were called inactive.

What do the screens show for `CC(=O)Nc1ccc(N2CCN(Cc3ccccc3)CC2)cc1`?
M1 PAM parental: -18; CHO-K1 Ca antag: 9; M1 antag: -6; CHRM1 PAM: 2; CHO-K1 Ca ag: 1; M1 ag: -7

Results for O=C(COC(=O)/C=C/c1ccc(Cl)c(Cl)c1)NC1CCCC1 ?
M1 PAM parental: 14; CHO-K1 Ca antag: -2; M1 antag: -19; CHRM1 PAM: 15; CHO-K1 Ca ag: 1; M1 ag: 0

What do the screens show for `Cn1cnc2cc(NCc3ccccc3Cl)ccc21`?
M1 PAM parental: 8; CHO-K1 Ca antag: -6; M1 antag: -8; CHRM1 PAM: 2; CHO-K1 Ca ag: 2; M1 ag: -11

What do the screens show for `CCN1CCN(S(=O)(=O)c2ccc(OC)c(NC(=O)c3ccccc3)c2)CC1`?
M1 PAM parental: 20; CHO-K1 Ca antag: -13; M1 antag: -9; CHRM1 PAM: 6; CHO-K1 Ca ag: -1; M1 ag: -5

How did Cc1ccccc1OCCCc1c(C)n[nH]c1C do in these assays?
M1 PAM parental: 6; CHO-K1 Ca antag: 0; M1 antag: 0; CHRM1 PAM: -1; CHO-K1 Ca ag: 5; M1 ag: -7

What do the screens show for `C(#CCN1CCOCC1)COCCCOC(c1ccccc1)c1ccccc1`?
M1 PAM parental: -9; CHO-K1 Ca antag: -36; M1 antag: -3; CHRM1 PAM: -4; CHO-K1 Ca ag: 0; M1 ag: -10

How did CCCCN(C)CCCNC(=O)c1cn(CC)c2ccc(S(=O)(=O)N3CCc4ccccc4C3)cc2c1=O do in these assays?
M1 PAM parental: -9; CHO-K1 Ca antag: 1; M1 antag: 43*; CHRM1 PAM: -18; CHO-K1 Ca ag: -1; M1 ag: -7

How did O=C(NCCc1nc2ccccc2[nH]1)/C(=C/c1ccc2c(c1)OCO2)NC(=O)c1ccc(Cl)cc1Cl do in these assays?
M1 PAM parental: 14; CHO-K1 Ca antag: -2; M1 antag: 17; CHRM1 PAM: -6; CHO-K1 Ca ag: 3; M1 ag: -9

What do the screens show for `Cc1cc(C)nc(/N=C(\N)Nc2ccc(SC(F)F)cc2)n1`?
M1 PAM parental: -18; CHO-K1 Ca antag: 15; M1 antag: 31; CHRM1 PAM: -28; CHO-K1 Ca ag: 30*; M1 ag: 19*

Results for COC(=O)CN1CCN(C(c2ccccc2)c2ccccc2)CC1 ?
M1 PAM parental: 5; CHO-K1 Ca antag: 1; M1 antag: 14; CHRM1 PAM: -11; CHO-K1 Ca ag: 0; M1 ag: -1

Results for Cn1c(=O)c2c(-c3ccccc3)n(CCCN3CCOCC3)cc2n(C)c1=O ?
M1 PAM parental: -5; CHO-K1 Ca antag: 29*; M1 antag: 7; CHRM1 PAM: 0; CHO-K1 Ca ag: 0; M1 ag: -3

Results for CN(Cc1ccc(OC(F)F)cc1)C(=O)c1cccc(S(=O)(=O)N2CCN(c3ccccc3)CC2)c1 ?
M1 PAM parental: -22; CHO-K1 Ca antag: 20; M1 antag: 46*; CHRM1 PAM: -20; CHO-K1 Ca ag: 14; M1 ag: 0

How did COC(=O)c1sccc1NC(=S)N1CCN(c2cccc(C)c2C)CC1 do in these assays?
M1 PAM parental: -15; CHO-K1 Ca antag: 24*; M1 antag: 0; CHRM1 PAM: 3; CHO-K1 Ca ag: 0; M1 ag: -7

What do the screens show for `O=C(N/N=C/c1ccncc1)c1cccc(S(=O)(=O)N2CCCC2)c1`?
M1 PAM parental: 8; CHO-K1 Ca antag: -2; M1 antag: -6; CHRM1 PAM: 4; CHO-K1 Ca ag: 1; M1 ag: -7

How did CC(=O)C1=CCC(c2ccc(Cl)cc2)N(S(=O)(=O)c2ccc(C)cc2)C1 (stereo not given) do in these assays?
M1 PAM parental: 12; CHO-K1 Ca antag: 14; M1 antag: 10; CHRM1 PAM: -8; CHO-K1 Ca ag: 4; M1 ag: -8

How did OC(C#CCN1CCCC1)(c1ccccc1)c1cccnc1 (stereo not given) do in these assays?
M1 PAM parental: -15; CHO-K1 Ca antag: 13; M1 antag: 99*; CHRM1 PAM: -28; CHO-K1 Ca ag: 4; M1 ag: -9

Results for CC(C)(C)C(O)(CC#CCN1CCCC1)c1ccccc1 (stereo not given) ?
M1 PAM parental: -11; CHO-K1 Ca antag: -6; M1 antag: 98*; CHRM1 PAM: -23; CHO-K1 Ca ag: 0; M1 ag: -5

What do the screens show for `S=C(Nc1ccc(Oc2ccccc2)cc1)NC1CCCCC1`?
M1 PAM parental: -2; CHO-K1 Ca antag: 7; M1 antag: -8; CHRM1 PAM: -13; CHO-K1 Ca ag: 6; M1 ag: 1

Results for C[C@H]1CN(CCc2ccccc2)C(=O)[C@@H]1CC(=O)NCc1ccccc1 ?
M1 PAM parental: 7; CHO-K1 Ca antag: -7; M1 antag: -18; CHRM1 PAM: 12; CHO-K1 Ca ag: 0; M1 ag: -5

What do the screens show for `CCOC(=O)c1ccc(NC(=O)c2nc(S(=O)(=O)Cc3ccccc3)ncc2Cl)cc1`?
M1 PAM parental: -4; CHO-K1 Ca antag: 16; M1 antag: 9; CHRM1 PAM: -3; CHO-K1 Ca ag: -1; M1 ag: -3

What do the screens show for `COCCNc1nc2c(c(=O)[nH]c(=O)n2C)n1CCCc1ccccc1`?
M1 PAM parental: 0; CHO-K1 Ca antag: 2; M1 antag: -22; CHRM1 PAM: 16; CHO-K1 Ca ag: 0; M1 ag: -2

How did CCCCCC(=O)Nc1ccc(N2CCN(CC)CC2)c(Cl)c1 do in these assays?
M1 PAM parental: 16; CHO-K1 Ca antag: -3; M1 antag: 69*; CHRM1 PAM: -23; CHO-K1 Ca ag: 0; M1 ag: -7

Results for CC(Nc1ncnc2sccc12)c1ccccc1 (stereo not given) ?
M1 PAM parental: 6; CHO-K1 Ca antag: 23; M1 antag: 25; CHRM1 PAM: -12; CHO-K1 Ca ag: 16*; M1 ag: 3

How did Nc1ccc(C(=O)N/N=C/c2cn(Cc3ccccc3F)c3ccccc23)cc1 do in these assays?
M1 PAM parental: -18; CHO-K1 Ca antag: -3; M1 antag: 19; CHRM1 PAM: -4; CHO-K1 Ca ag: 5; M1 ag: 2

How did Cc1ccc(S(=O)(=O)NC(=O)C2(C)CCN2C(=O)C2CCCCC2)cc1 (stereo not given) do in these assays?
M1 PAM parental: 20; CHO-K1 Ca antag: -5; M1 antag: -9; CHRM1 PAM: 6; CHO-K1 Ca ag: 1; M1 ag: -2

How did S=C(NCCc1ccccc1)Nc1cccc2cnccc12 do in these assays?
M1 PAM parental: -23; CHO-K1 Ca antag: 32*; M1 antag: 28; CHRM1 PAM: -2; CHO-K1 Ca ag: 12; M1 ag: 1

What do the screens show for `CCC(=O)N1CCN(c2ccc(NC(=O)c3ccco3)cc2Cl)CC1`?
M1 PAM parental: -8; CHO-K1 Ca antag: -8; M1 antag: -6; CHRM1 PAM: 3; CHO-K1 Ca ag: 4; M1 ag: -1

How did COc1cc(NC(=O)c2ccco2)c(OC)cc1NC(=O)Nc1ccccc1Cl do in these assays?
M1 PAM parental: 3; CHO-K1 Ca antag: -18; M1 antag: 30*; CHRM1 PAM: -21; CHO-K1 Ca ag: 1; M1 ag: -5
